According to PubChem BioAssay (NCATS):
Results filed as inconclusive are left out. Calls of active or inactive are those of the source. Unless noted, calls follow the shape of the dose curve; as a rule, active = well fitted curve in the direction sought with a large enough effect; inconclusive = small, poorly fitted or top-dose-only effect, or another doubt; inactive = no such curve, though single readings can be large; an effect the other way counts as inactive or inconclusive.

Legend:
[1] = molecular target: Lysosomal acid glucosylceramidase (Homo sapiens) (UniProt P04062); experiment: Glucocerebrosidase-p2 (AID 348; in the data active = potency below about 10 µM; also: potency is read from the fitted curve at half-maximal effect); conditions: purified GBA, blue fluorogenic substrate, 40 min
Outline: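 Compounds titrated from 0.6 nM upwards against 0.2 nM enzyme in pH 5.9 citric acid/KH2PO4, taurocholate, tween-20; blue fluorogenic substrate 80 uM, 40 min room temperature, stopped and read Ex 365/Em 440 for AC50.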

[2] = AP1 Signaling Pathway (AID 357; active = well fitted curve in either direction with a large enough effect, not every such curve was filed as active; also: % is scaled to controls: 0 for no effect and ±100 for the full control effect); conditions: ME-180 AP-1-bla reporter, EGF-induced, beta-lactamase ratio, 5 h; at 7.69 µM (top of the series) unless noted
Outline: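 ME-180 cells with beta-lactamase reporter under AP-1 response element, stimulated with EC50 EGF; compounds tested in titration series, 5 h at 37 °C. CCF4 substrate added 2.5 h at room temperature; 460/530 nm emission ratio gave %activity and AC50.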

[3] = molecular target: Cytochrome P450 1A2 (Homo sapiens) (UniProt P05177); experiment: p450-cyp1a2 (AID 410; calls by dose curve; also: potency is read from the fitted curve at half-maximal effect;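 as to activity change, negative = inhibition: -100% = full effect of reference inhibitor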); conditions: recombinant CYP1A2, luciferin-ME demethylation, luminescence; series mostly up to 57 µM
Outline: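 20nM CYP1A2 with 100uM Luciferin-ME (at Km) in 100mM KPO4; compound preincubated 10 min, NADPH regeneration added, 60 min at room temperature. Luciferin quantified by luminescence after detection reagent; normalized to 57 uM furafylline.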

[4] = NFAT Signaling Pathway (AID 444; active = well fitted curve in either direction with a large enough effect, not every such curve was filed as active;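 also: carbachol stimulus at about its EC50 of 1 µM final; % is scaled to controls: 0 for no effect and ±100 for the full control effect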); conditions: Jurkat NFAT-bla M1, carbachol, beta-lactamase ratio, 5 h; at 7.69 µM (top of the series) unless noted
Outline: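 Jurkat cells carrying an NFAT-driven β-lactamase reporter and co-transfected muscarinic M1 receptor were treated with compound plus carbachol (1 uM final, an EC50 level) for 5 h at 37 °C. CCF4 loading followed for 1 h at RT; 460/530 nm ratio gave %activity.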

[5] = Stat Signaling Pathway (AID 446; active = well fitted curve in either direction with a large enough effect, not every such curve was filed as active;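 also: ME-180 cervical cancer cells given 40 pM IL-6 alongside compound; SIE-controlled beta-lactamase reporter measured as 460/530 nm FRET emission ratio; % is scaled to controls: 0 for no effect and ±100 for the full control effect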); conditions: ME-180 SIE beta-lactamase reporter, IL-6 stimulated, 5 h; at 7.69 µM (top of the series) unless noted
Outline: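 ME-180 cells carrying a SIE-driven beta-lactamase reporter are stimulated with 40 pM IL-6 for 5 h at 37C in the presence of compound. The 460/530 nm FRET substrate ratio is read after 2.5 h at RT. Data are normalised to 300 pM IL-6 and to 125 nM JAK inhibitor controls.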

[6] = molecular target: Glucocorticoid receptor (Homo sapiens) (UniProt P04150); experiment: GR-GFP Redistribution (AID 450;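 active = compounds whose dose series gives a full or clear partial fitted curve of increased nuclear translocation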; also: potency is read from the fitted curve at half-maximal effect); conditions: U2OS GR-GFP nuclear translocation, laser cytometry, 2 h
[7] = molecular target: Glucocorticoid receptor (Homo sapiens) (UniProt P04150); experiment: GR-EFC Redistribution (AID 451; calls by dose curve; also: potency is read from the fitted curve at half-maximal effect); conditions: CHO-K1 GR-EFC translocation, beta-gal luminescence, 2 h
Outline: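 CHO-K1 cells stably expressing nuclear-localized β-gal enzyme acceptor and GR fused C-terminally to the enzyme donor fragment; ligand-driven nuclear translocation restores β-gal by complementation. Compounds titrated up to 46 uM final, 2 h at 37 °C; luminescence read.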

[8] = molecular target: Mitogen-activated protein kinase 10 (Mus musculus) (UniProt Q61831); experiment: JNK3 AlphaScreen Assay (AID 530; active = well fitted curve in either direction with a large enough effect, not every such curve was filed as active;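 also: kinase came from lysate of stimulated human HepG2 cells; signal reports phosphorylation of biotinylated GST-cJun 1-79 at Ser73 with 10 µM ATP; % is scaled to controls: 0 for no effect and ±100 for the full control effect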); conditions: JNK3 lysate, c-Jun phosphorylation; series mostly up to 57.1 µM
Outline: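 Inhibitors reduce antibody binding to phosphorylated biotin-cJun, lowering AlphaScreen luminescence. Lysates from HepG2 cells pre-activated by IL-1beta plus TNF-alpha supplied JNK3; compounds were titrated.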

[9] = molecular target: 3',5'-cyclic-AMP phosphodiesterase 4B (Homo sapiens) (UniProt Q07343); experiment: qHTS Assay for Inhibitors of PDE-IV (AID 607; active = well fitted activation curve with a large enough effect in the main read-out, with a control signal flat, not every such curve was filed as active; also: % of control where 0% means no effect); conditions: HEK293 ACTOne CNG channel cells, membrane potential fluorescence; series mostly up to 22.9 µM
Outline: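 HEK293 ACTOne cells with CNG channel (1000/well), endogenous PDE4; membrane potential dye, compounds up to 22.9 uM final. Fluorescence Ex 535/Em 590; RO 20-1724 (100 uM final) as reference.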

[10] = molecular target: Cytochrome P450 3A4 (Homo sapiens) (UniProt P08684); experiment: qHTS Assay for Inhibitors and Substrates of Cytochrome P450 3A4 (AID 884); conditions: recombinant CYP3A4, Luciferin-PPXE luminescence; series mostly up to 57.1 µM; also: nearly all actives have a fitted effect of over 50% in size; also: potency is read from the fitted curve at half-maximal effect
Outline: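 20 nM human CYP3A4 with 25 uM Luciferin-PPXE (at KM) in 200 mM KPO4, preincubated 10 min with compound; NADPH regeneration started a 60 min RT reaction. Luciferin detected by luminescence, normalized to 57 uM ketoconazole as full inhibition.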

[11] = molecular target: Cytochrome P450 3A4 (Homo sapiens) (UniProt P08684); experiment: qHTS Assay for Activators of Cytochrome P450 3A4 (AID 885); conditions: recombinant CYP3A4, Luciferin-PPXE luminescence, 60 min; series mostly up to 57.1 µM; also: nearly all actives have a fitted effect of over 65% in size
Outline: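 Human CYP3A4 (20 nM) with Luciferin-PPXE at 25 uM (its KM) in 200 mM KPO4; 10 min compound preincubation, then NADPH regeneration and 60 min reaction at RT. Luciferin read by luminescence; normalized to 57 uM ketoconazole full inhibition.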

[12] = Confirmation and Secondary Assay for Modulators of Hemoglobin Beta Chain Splicing at IVS2 654 locus (AID 910); conditions: HeLa EGFP-654 splicing reporter, GFP fluorescence, 48 h; series mostly up to 38.3 µM;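 also: per-well total GFP intensity by laser scanning cytometry after 2-day treatment; % of control where 0% means no effect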
Outline: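 HeLa cells stably carrying EGFP interrupted by mutant beta-globin IVS2-654 intron (CMV-driven) were treated with compound for 2 days at 37C; corrected splicing was scored as total peak GFP intensity per well (488 nm excitation, 500-520 nm emission).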

[13] = Confirmation and Secondary Assay for Modulators of Hemoglobin Beta Chain Splicing at IVS2 705 locus (AID 930); conditions: HeLa EGFP-705 splicing reporter, GFP fluorescence, 48 h; series mostly up to 38.3 µM;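 also: HeLa cells stably expressing the EGFP-705 splicing reporter; GFP fluorescence per well restored by corrected splicing of the IVS2-705 intron in EGFP; % of control where 0% means no effect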
Outline: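 Per-well GFP, captured at 1 x 8 µm resolution with 488 nm excitation, served as the read-out for HeLa EGFP-705 cells incubated 2 days with test compound versus DMSO.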

[14] = qHTS Assay for Lipid Storage Modulators (AID 1519; calls by dose curve); conditions: Drosophila S3 cells, BODIPY lipid droplet/cell ratio, laser cytometry, cells loaded with oleic acid; for activity change, negative = inhibition: at 57.5 µM (top of the series)
Outline: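 Cells seeded at 5,000 per well were treated with compounds over a concentration series and loaded with oleic acid (400 uM, as added). Lipid droplet fluorescence (488 nm excitation, 500-530 nm channel) was read by laser-scanning cytometry and normalized to 20 uM Triacsin C.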

[15] = molecular target: Ubiquitin carboxyl-terminal hydrolase 1 (Homo sapiens) (UniProt O94782); experiment: Inhibitors of USP1/UAF1: Pilot qHTS (AID 504865); conditions: purified USP1/UAF1, Ub-rhodamine cleavage fluorescence; series mostly up to 54.9 µM; also: nearly all actives have a fitted effect of over 35% in size; also: potency is read from the fitted curve at half-maximal effect
Outline: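 Kinetic fluorescence assay: 1nM USP1/UAF1, 15 min compound preincubation, then 150nM Ub-Rho; 480/540 nm.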

[16] = Primary qHTS for small molecule stabilizers of the endoplasmic reticulum resident proteome: Secreted ER Calcium Modulated Protein (SERCaMP) assay (AID 1508630); conditions: SH-SY5Y GLuc-SERCaMP (Gaussia luciferase released on ER calcium loss) secretion, thapsigargin, luminescence; series mostly up to 38.4 µM; also: % is scaled to controls: 0 for no effect and ±100 for the full control effect
Outline: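 GLuc-SERCaMP-expressing SH-SY5Y cells, pretreated 16 h with compound, are challenged with thapsigargin to empty ER calcium stores; after 4 h, coelenterazine is added directly to the medium and luminescence is imaged.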

[17] = molecular target: Cytochrome P450 2C19 (Homo sapiens) (UniProt P33261); experiment: qHTS Assay for Inhibitors and Substrates of Cytochrome P450 2C19 (AID 899); conditions: recombinant CYP2C19, luciferin-H EGE luminescence; series mostly up to 57.1 µM; also: potency is read from the fitted curve at half-maximal effect; nearly all actives have a fitted effect of over 60% in size
Outline: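 NADPH-dependent conversion of Luciferin-H EGE (10uM, at KM) by 5nM enzyme in 50mM KPO4, 60 min at 37C following 10 min compound preincubation. Stopped with luciferin detection buffer; luminescence read after 20 min.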

[18] = measured here: cell count channel max response
[19] = measured here: lipid channel max response

Lysosomal acid glucosylceramidase (Homo sapiens), sequence (P04062 whole entry, looked up): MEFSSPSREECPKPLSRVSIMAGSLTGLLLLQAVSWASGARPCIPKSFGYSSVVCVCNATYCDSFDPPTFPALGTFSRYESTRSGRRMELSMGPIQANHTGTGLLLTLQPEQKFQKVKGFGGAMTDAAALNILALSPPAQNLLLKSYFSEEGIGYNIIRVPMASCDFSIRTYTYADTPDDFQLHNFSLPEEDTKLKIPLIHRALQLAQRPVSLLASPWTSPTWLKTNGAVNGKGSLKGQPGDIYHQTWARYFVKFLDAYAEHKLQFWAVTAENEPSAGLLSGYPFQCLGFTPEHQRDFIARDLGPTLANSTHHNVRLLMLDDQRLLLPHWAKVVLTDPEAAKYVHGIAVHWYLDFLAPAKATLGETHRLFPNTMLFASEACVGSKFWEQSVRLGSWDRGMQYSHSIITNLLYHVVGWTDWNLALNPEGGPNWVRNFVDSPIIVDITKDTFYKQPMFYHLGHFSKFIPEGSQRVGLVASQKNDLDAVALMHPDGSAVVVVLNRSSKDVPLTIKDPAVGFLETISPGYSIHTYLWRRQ
Cytochrome P450 3A4 (Homo sapiens), sequence (P08684 whole entry, looked up): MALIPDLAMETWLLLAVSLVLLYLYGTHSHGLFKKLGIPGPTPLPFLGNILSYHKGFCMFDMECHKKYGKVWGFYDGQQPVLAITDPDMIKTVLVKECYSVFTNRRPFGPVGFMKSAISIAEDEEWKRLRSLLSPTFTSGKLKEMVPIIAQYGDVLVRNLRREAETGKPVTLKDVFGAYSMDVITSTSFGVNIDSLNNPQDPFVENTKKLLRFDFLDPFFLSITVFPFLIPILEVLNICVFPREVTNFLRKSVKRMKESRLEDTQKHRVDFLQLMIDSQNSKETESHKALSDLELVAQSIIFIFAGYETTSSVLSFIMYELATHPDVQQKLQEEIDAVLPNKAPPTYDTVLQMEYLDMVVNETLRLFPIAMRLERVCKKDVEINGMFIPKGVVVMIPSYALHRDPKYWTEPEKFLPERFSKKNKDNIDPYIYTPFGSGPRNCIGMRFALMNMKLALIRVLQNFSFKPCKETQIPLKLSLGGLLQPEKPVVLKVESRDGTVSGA
Ubiquitin carboxyl-terminal hydrolase 1 (Homo sapiens), sequence (O94782 whole entry, looked up): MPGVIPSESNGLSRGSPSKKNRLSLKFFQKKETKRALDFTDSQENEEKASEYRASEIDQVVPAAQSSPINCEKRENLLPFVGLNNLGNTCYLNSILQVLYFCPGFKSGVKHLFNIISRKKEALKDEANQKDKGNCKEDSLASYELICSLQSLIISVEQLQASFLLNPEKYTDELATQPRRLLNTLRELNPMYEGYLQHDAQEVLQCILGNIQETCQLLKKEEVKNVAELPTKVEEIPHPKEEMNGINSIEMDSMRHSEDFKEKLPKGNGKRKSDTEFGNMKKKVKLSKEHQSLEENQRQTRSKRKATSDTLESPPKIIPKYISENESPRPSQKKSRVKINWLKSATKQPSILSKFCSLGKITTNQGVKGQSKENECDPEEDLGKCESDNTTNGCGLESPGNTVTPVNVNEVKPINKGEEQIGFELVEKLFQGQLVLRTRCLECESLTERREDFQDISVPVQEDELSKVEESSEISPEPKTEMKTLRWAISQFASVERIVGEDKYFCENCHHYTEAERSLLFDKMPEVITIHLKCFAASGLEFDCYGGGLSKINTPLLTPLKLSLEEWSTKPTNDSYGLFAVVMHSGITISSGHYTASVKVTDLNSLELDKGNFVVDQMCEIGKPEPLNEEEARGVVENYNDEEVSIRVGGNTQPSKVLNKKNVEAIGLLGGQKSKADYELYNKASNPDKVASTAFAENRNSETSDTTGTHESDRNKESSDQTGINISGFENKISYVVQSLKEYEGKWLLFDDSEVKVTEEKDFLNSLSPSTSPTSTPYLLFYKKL
3',5'-cyclic-AMP phosphodiesterase 4B (Homo sapiens), sequence (Q07343 whole entry, looked up): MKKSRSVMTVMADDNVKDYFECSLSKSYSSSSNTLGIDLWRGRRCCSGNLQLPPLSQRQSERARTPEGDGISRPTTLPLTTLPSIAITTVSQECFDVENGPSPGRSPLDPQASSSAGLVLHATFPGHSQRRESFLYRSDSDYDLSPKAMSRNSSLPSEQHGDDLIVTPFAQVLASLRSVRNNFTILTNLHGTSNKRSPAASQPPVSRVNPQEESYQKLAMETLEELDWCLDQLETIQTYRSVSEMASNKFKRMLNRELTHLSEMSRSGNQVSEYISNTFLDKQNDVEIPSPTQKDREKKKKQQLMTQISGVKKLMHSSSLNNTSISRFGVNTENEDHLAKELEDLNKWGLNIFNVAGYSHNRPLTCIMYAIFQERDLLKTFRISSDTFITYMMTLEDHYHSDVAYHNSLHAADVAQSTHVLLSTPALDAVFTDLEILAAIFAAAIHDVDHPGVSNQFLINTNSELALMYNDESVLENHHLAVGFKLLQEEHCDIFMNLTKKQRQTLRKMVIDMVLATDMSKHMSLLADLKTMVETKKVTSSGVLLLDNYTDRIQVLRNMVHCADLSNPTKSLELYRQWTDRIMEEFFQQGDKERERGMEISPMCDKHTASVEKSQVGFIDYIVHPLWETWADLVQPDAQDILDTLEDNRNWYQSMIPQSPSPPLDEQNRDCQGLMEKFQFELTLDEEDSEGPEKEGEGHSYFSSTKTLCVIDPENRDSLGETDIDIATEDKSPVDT
Cytochrome P450 1A2 (Homo sapiens), sequence (P05177 whole entry, looked up): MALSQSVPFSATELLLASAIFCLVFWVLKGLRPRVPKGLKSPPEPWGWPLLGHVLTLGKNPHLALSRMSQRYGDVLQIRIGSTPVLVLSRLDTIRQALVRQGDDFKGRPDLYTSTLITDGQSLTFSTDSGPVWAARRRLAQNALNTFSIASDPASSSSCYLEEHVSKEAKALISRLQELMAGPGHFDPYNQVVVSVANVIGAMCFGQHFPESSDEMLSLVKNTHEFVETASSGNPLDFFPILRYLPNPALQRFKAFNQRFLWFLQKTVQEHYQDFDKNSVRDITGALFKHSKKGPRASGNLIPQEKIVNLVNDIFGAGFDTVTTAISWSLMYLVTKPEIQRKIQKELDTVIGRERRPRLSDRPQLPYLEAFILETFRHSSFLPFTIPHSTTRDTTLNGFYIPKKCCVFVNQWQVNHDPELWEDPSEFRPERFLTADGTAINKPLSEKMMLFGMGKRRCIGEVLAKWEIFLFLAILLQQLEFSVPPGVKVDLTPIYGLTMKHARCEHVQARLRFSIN
Cytochrome P450 2C19 (Homo sapiens), sequence (P33261 whole entry, looked up): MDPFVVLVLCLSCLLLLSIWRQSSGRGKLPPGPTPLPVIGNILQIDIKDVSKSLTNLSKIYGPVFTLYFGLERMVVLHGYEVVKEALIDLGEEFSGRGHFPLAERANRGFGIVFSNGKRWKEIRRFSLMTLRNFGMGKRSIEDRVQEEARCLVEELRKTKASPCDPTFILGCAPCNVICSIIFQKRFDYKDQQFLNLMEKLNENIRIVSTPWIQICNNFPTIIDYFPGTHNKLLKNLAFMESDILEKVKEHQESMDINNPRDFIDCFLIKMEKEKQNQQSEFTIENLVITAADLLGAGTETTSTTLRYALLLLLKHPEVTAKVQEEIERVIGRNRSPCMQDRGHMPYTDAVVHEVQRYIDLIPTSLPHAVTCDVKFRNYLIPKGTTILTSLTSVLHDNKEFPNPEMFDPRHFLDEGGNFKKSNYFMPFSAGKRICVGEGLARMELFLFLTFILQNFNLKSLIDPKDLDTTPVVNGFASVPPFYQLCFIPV
Glucocorticoid receptor (Homo sapiens), sequence (P04150 whole entry, looked up, the tested form may be a part): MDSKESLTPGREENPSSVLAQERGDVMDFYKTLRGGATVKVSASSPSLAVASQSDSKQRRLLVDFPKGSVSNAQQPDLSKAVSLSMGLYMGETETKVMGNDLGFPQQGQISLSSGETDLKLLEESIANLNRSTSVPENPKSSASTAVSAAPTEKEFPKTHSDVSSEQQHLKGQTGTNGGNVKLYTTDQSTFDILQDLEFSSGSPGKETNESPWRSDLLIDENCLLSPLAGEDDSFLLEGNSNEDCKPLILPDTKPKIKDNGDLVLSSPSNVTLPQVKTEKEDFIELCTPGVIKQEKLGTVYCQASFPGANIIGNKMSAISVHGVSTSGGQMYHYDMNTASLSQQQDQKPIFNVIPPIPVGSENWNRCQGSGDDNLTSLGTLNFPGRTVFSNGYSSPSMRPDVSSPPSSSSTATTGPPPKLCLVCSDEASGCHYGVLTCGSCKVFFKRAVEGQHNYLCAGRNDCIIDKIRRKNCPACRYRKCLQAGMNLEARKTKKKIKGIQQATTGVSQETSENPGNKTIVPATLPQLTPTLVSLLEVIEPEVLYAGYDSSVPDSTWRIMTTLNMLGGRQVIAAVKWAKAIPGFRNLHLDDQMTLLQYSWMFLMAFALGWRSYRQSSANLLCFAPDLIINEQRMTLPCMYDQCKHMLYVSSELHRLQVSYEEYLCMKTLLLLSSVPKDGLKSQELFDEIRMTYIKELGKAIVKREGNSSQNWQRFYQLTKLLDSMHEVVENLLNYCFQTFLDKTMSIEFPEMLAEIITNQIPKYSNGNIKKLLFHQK

| Compound | Potency [1] | activity change, negative = inhibition [2] | Potency [3] | activity change, negative = inhibition [4] | activity, negative = inhibition [5] | Potency [6] | Potency [7] | outcome [8] | Potency [9] | Potency [10] | Potency [11] | outcome [12] | outcome [13] | activity change, negative = inhibition [14] | max response [14, 18] | max response [14, 19] | Potency [15] | Potency [16] | Potency [17] |
| --- | --- | --- | --- | --- | --- | --- | --- | --- | --- | --- | --- | --- | --- | --- | --- | --- | --- | --- | --- |
| COc1ccc(CNc2ccnc(-c3ccccc3C(F)(F)F)n2)c(OC)c1 | > 11.4 µM (inactive) | -17.1% (inactive) | 15.8 µM (active) | -5.1% (inactive) | 1.22% (inactive) | > 46 µM (inactive) | > 46 µM (inactive) | inactive | inactive | 3.16 µM (active) | inactive | inactive | inactive | 6.23% (inactive) | 3.1% | 8.88% | 11.2 µM (active) | inactive | – |
| CN(C)Cc1ccccc1-c1cc(Nc2ccccc2)ncn1 | > 11.4 µM (inactive) | 1.09% (inactive) | 15.8 µM (active) | -10.2% (inactive) | 9.68% (inactive) | > 46 µM (inactive) | > 46 µM (inactive) | inactive | inactive | – | – | inactive | inactive | 4.87% (inactive) | 5.64% | 12.4% | inactive | inactive | – |
| FC(F)(F)c1ccccc1-c1cc(N2CCNCC2)ncn1 | > 11.4 µM (inactive) | 10.3% (inactive) | 5.01 µM (active) | 5.38% (inactive) | 3.09% (inactive) | > 46 µM (inactive) | > 46 µM (inactive) | inactive | inactive | – | – | inactive | inactive | 9.89% (inactive) | 13.9% | 24.8% | inactive | inactive | – |
| COc1cccc(-c2cncnc2NCc2ccccc2)c1 | > 11.4 µM (inactive) | -17.1% (inactive) | 5.01 µM (active) | 1.11% (inactive) | -9.01% (inactive) | > 46 µM (inactive) | > 46 µM (inactive) | inactive | inactive | 0.316 µM (active) | inactive | inactive | inactive | 9.98% (inactive) | 12.4% | 12.8% | inactive | inactive | 1.58 µM (active) |
| COc1ccc(CNc2cc(-c3ccoc3)ncn2)c(OC)c1 | > 11.4 µM (inactive) | -15.9% (inactive) | 15.8 µM (active) | 0.143% (inactive) | 19.9% (inactive) | > 46 µM (inactive) | > 46 µM (inactive) | inactive | inactive | – | inactive | – | – | 8.38% (inactive) | 31.5% | 38.7% | inactive | inactive | – |
| CN(C)Cc1ccccc1-c1nccc(N(C)C)n1 | > 11.4 µM (inactive) | 23.3% (inactive) | 12.6 µM (active) | -0.313% (inactive) | 10.1% (inactive) | > 46 µM (inactive) | > 46 µM (inactive) | inactive | inactive | – | inactive | inactive | inactive | 2.35% (inactive) | 4.56% | 7.89% | inactive | inactive | – |
| CN1CCN(c2cc(-c3ccc(N(C)C)cc3)ncn2)CC1 | > 11.4 µM (inactive) | -7.42% (inactive) | 2.51 µM (active) | -7.21% (inactive) | 2.2% (inactive) | > 46 µM (inactive) | > 46 µM (inactive) | inactive | inactive | – | – | inactive | inactive | 8.21% (inactive) | 7.68% | 16.4% | inactive | inactive | – |
| Cc1cnc(CNc2ncncc2-c2ccccc2C(F)(F)F)cn1 | > 11.4 µM (inactive) | -6.17% (inactive) | inactive | 2.1% (inactive) | -1.72% (inactive) | > 46 µM (inactive) | > 46 µM (inactive) | inactive | inactive | – | inactive | inactive | inactive | 7.68% (inactive) | 18.6% | 28.1% | inactive | inactive | – |
| Cc1noc(C)c1-c1cc(Nc2ccc(F)cc2)ncn1 | > 11.4 µM (inactive) | -7.8% (inactive) | 0.501 µM (active) | -15.1% (inactive) | 3.16% (inactive) | > 46 µM (inactive) | > 46 µM (inactive) | inactive | inactive | – | – | inactive | inactive | 8.49% (inactive) | 3.61% | 10.9% | inactive | inactive | – |
| CN(C)c1nc(-c2ccoc2)nc2ccccc12 | > 11.4 µM (inactive) | -8.03% (inactive) | 0.501 µM (active) | -9.32% (inactive) | 6.57% (inactive) | > 46 µM (inactive) | > 46 µM (inactive) | inactive | – | – | inactive | inactive | inactive | 8.68% (inactive) | 8.73% | 18.5% | 56.2 µM (active) | inactive | – |
| COCCNc1cc(-c2ccccc2C(F)(F)F)ncn1 | > 11.4 µM (inactive) | 1.05% (inactive) | 15.8 µM (active) | 1.43% (inactive) | 11% (inactive) | > 46 µM (inactive) | > 46 µM (inactive) | inactive | inactive | inactive | – | inactive | inactive | 7.86% (inactive) | 16.6% | 25.3% | inactive | inactive | 7.94 µM (active) |
| COc1ccccc1-c1cncnc1NCCc1cnc[nH]1 | > 11.4 µM (inactive) | 1.24% (inactive) | 1.26 µM (active) | 3.21% (inactive) | -11.6% (inactive) | > 46 µM (inactive) | > 46 µM (inactive) | inactive | inactive | – | inactive | inactive | inactive | 11.3% (inactive) | 12.9% | 26.1% | inactive | inactive | 0.0794 µM (active) |
